# Screens as filed in PubChem.
# Pf Dd2 inh: blocks in vitro growth of P. falciparum Dd2; P. falciparum Dd2 growth, SYBR Green, 72 h; Potency, µM (top dose mostly 28.9 µM), for inactives: at the top dose activity, negative = inhibition, hits mostly inhibitors; actives 4.3% (n = 120,000); AID 1347417; active = well fitted inhibition curve with a large enough effect;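 note: plate controls were DMSO vehicle for no effect and reference drug for full effect; nearly all actives have a fitted effect of over 65% in size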
#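 Infected erythrocytes (Dd2, 0.3% parasitemia, 2.5% hematocrit final) are added to compound in RPMI-1640/Albumax II medium, grown 72 h at 37C in low oxygen, then lysed with saponin/Triton-X containing SYBR Green and read by fluorescence.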
# Active calls of the source: *; i = inactive; ! = a repeat was not active; [ ] = dose if it differs, or a comment. The sample as a whole holds a higher share of hits than the screen did. Potency is the fitted concentration of half-maximal effect.
SMILES,Pf Dd2 inh
CNC(=O)[C@@H](c1ccccc1OC)N1CCC[C@H]1C(=O)NCC1CC1,-4%[44.1 µM]
Cc1cccc(CN2CCc3c(cc(C(=O)O)n3C)C2)c1,i
Cc1ccccc1CN1CCC(CNc2ncnc3onc(-c4ccc(F)cc4)c23)CC1,4µM*
COc1ccc(-c2nccn3cc(C(=O)NCc4cccnc4)nc23)cc1,-6%
CO[C@H]1[C@H](NC(=O)c2cnn3cccnc23)c2ccccc2C12CCNCC2,-13%
c1ccc2c(-c3nc4ccncc4[nH]3)c[nH]c2c1,13µM*!
Fc1ccc(-c2noc([C@@H]3CCCN3Cc3ccc(Cl)cc3)n2)nc1,i
COCC(=O)NC[C@H]1COCc2nc3cc(S(C)(=O)=O)ccc3n21,13%[44.1 µM]
COC1C(=O)N(C2CCN(C(=O)c3ccccn3)CC2)C12CCOCC2 (stereo not drawn),-7%
NC(=O)CNC(=O)C1=C[C@@H](Oc2cc(F)ccc2Br)[C@H](O)[C@H](O)C1,10%[44.1 µM]
CCOCCn1c(=O)[nH]c2cc(C(=O)NCCc3scnc3C)ccc21,1%
O=C(N[C@@H]1CN(Cc2ccc(F)cc2F)C[C@H]1CO)c1ccccc1,10µM*
O=C1CCC2(CNC(=O)C3CCOCC3)CCCC=C2N1 (stereo not drawn),14%
CC(C)CN1C(=O)c2cccn2CC1C(=O)NCC1CCN(Cc2ccc(F)cc2)CC1 (stereo not drawn),-7%
COc1ccc(-c2noc([C@@H](C)NC(=O)c3nc4ccccc4[nH]3)c2C(=O)O)cc1,-5%
CS(=O)(=O)N1CCCCCCNC(=O)[C@@H]2C[C@@H](c3nc(-c4cccnc4)no3)C[C@@H]21,i
Cc1ccncc1C(=O)N1CCOc2c(O)cc(-c3ccccc3C)cc2C1,-9%
CCOc1ccc(NC(=O)CN2C(=O)NC(c3ccccc3OCC)C3=C2COC3=O)cc1 (stereo not drawn),-7%
OCCC1CN(Cc2cc3c(cc2Cl)OCO3)CCN1Cc1ccccc1F (stereo not drawn),i
CCN(CC)CCCNC(=O)CN1C(=O)COc2ccc(S(=O)(=O)N3CCC(C)CC3)cc21,6%
CCCCC(=O)N1CCC2(CC1)SCC(=O)N2c1ccc(Cl)cc1,i
COc1ccc(CN(C)Cc2ncccc2C(=O)O)cc1,15%
O=C(CC1COCCN1)N1CCC2(CCC(=O)N(CCc3ccncc3)C2)CC1 (stereo not drawn),5%
COCCNc1ncnc2onc(-c3ccc(F)cc3)c12,-11%
CCOc1ccccc1CN1CCC2(CCN(C(=O)C3CC3)CC2)Oc2ccccc21,-30%
SMILES,Pf Dd2 inh
CCC(O)c1nc2ccccc2n1Cc1cccc(Cl)c1 (stereo not drawn),-23%
COc1ccc2[nH]cc(CCNC(=O)CN3CCCc4nc(C5CC5)ncc4C3=O)c2c1,i
COc1ccc(C(C)=O)cc1CSc1nc(Nc2ccc(F)c(F)c2)c2ccccc2n1,11µM*
O=C(CSc1nc2ccccc2n1Cc1ccccc1F)NCc1ccccc1,-2%
O=C(NCc1ccc(F)cc1)c1nc(-c2ccc(Cl)cc2Cl)c2ccccn12,-14%
O=C1CC(c2ccccc2)N(C(=O)CNS(=O)(=O)c2ccc3c(c2)CCC3)CCCCCCN1 (stereo not drawn),11µM*
O=C(CSc1nc2ccccc2n1Cc1ccccc1)NCc1ccccc1,-26%
COc1cccc(CN2CCC3(C2)NC(=O)c2ccccc2O3)c1 (stereo not drawn),13µM*
COCCNC(=O)c1coc(COc2ccc3c(c2)C(c2cccc(F)c2)N(C(=O)C(C)C)CC3)n1 (stereo not drawn),-10%
O=C(Nc1cccc(F)c1)N1CCOc2ccc(CN3CCc4ccccc4C3)cc2C1,2µM*
CC(C)N1C(=O)CO[C@H](c2ccc(NC(=O)NCc3ccccc3)cc2)[C@H]1CO,-30%[44.1 µM]
Cc1ccc(-c2cc(C(=O)O)n(C)c2)cc1,32%
O=C(OCc1ccccc1)N1CCCC2(C1)C(=NC1CCCCC1)NC(=O)N2c1cccnc1 (stereo not drawn),i
Cc1cccc(C(C(=O)N2CCC(CCn3ccnc3C)CC2)N(C)C)c1 (stereo not drawn),7.9µM*
CC1=C(c2ccc(Cl)cc2)S(=O)(=O)N=C1N1CCC(C(=O)NCCc2ccco2)CC1,22%
COCCn1c(C)cnc1CCNC(=O)c1ccc(OC)nc1OC,i
C#CCN(CC=C)C(=O)c1ccccc1OC1CCN(C(=O)c2cccnc2)CC1,1%
CCOc1cc(C2C(C(=O)Nc3ccccc3)=C(C)Nc3ncnn32)cc(Br)c1O (stereo not drawn),2%
COc1cccc(-c2cc(C(=O)Nc3cc(Cl)ccc3O)on2)c1,1µM*
Cc1ccc(Cn2c(C3CCN(C(=O)c4cccc(Cl)c4)CC3)n[nH]c2=O)cc1,0%
